esBAF inh: Bmi1 luciferase reporter increase in mESCs, primary screen, esBAF inhibitor project, mouse ES cells, Bmi1 luciferase knock-in, single point | 24 h; 100% = twice the neutral-well signal | reporter increase, % at 12.5 µM | 350,000 compounds, 2% hits | AID 602393, 2012; in the data active = activation above about 40%; inconclusive = no clear call, values can overlap the other calls;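 also: a rise in the Bmi1 reporter signal indicates esBAF inhibition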
MITF TRPM1 HTS: activators of MITF-driven TRPM1 promoter reporter, primary screen, cell-based, SK-MEL-5, luciferase, single point; AID 588334, 2011; SK-MEL-5 TRPM1-promoter luciferase, 24 h; % of positive control, neutral wells = 0; activation, % at 12.5 µM; 300,000 compounds, 0.75% hits;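 active = mean activation of at least 80% with every replicate also reaching 80%; inconclusive = mean reaches 80% but some replicate falls short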
Statin myotox sup: suppressors of statin myotoxicity in C2C12 myotubes, primary screen, cell-based, single point, plate reader; 330,000 compounds, 0.78% hits; rescue of ATP level, % at 7.49 µM; AID 602340, 2012; C2C12 myotubes + simvastatin, ATP luminescence, 48 h; scaled: DMSO 0, geranylgeraniol control 100;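 active = mean ATP rescue above about 67%, or every replicate alone reaching that limit, limit read from the data, passing the limit was not always enough; inconclusive = no clear call, values can overlap the other calls; inactive = mean under the limit and some replicate under it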;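 also: myotubes were challenged with 10 µM simvastatin during compound exposure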
Wnt bcat act: Wnt/beta-catenin pathway activators, primary screen, cell-based, plate reader, single point | Wnt/beta-catenin reporter cell assay, activator | activation, % at 9.35 µM | 300,000 compounds, 1.2% hits | AID 743398, 2014; in the data active = activation above about 30%, passing the limit was not always enough; inconclusive = no clear call, values can overlap the other calls
Each line names hits and unclear results; the compound was inactive in the other large screens. In the library only some 3% were active in any assay of this set; here they are far more common.

N#CCC(=O)N/N=C\c1cc(Br)ccc1OC/C=C/c1ccccc1	MITF TRPM1 HTS 93, Wnt bcat act inconclusive
Cc1noc(C)c1NC(=O)N(C)C[C@H]1Oc2ccc(NC(=O)NC3CCCCC3)cc2CC(=O)N([C@H](C)CO)C[C@@H]1C	none (no result: MITF TRPM1 HTS, Wnt bcat act)
C[C@H]1CN([C@@H](C)CO)C(=O)c2cccc(NC(=O)c3nc4ccccc4s3)c2O[C@@H]1CN(C)Cc1ccc(C(=O)Nc2ccccc2N)cc1	none (no result: MITF TRPM1 HTS, Wnt bcat act)
O=C(Cn1ccc([N+](=O)[O-])n1)N1CCCc2ccccc21	Wnt bcat act 31.9
COc1ccc(S(=O)(=O)N(C)C[C@@H]2Oc3ncc(-c4ccncc4)cc3C(=O)N([C@H](C)CO)C[C@@H]2C)cc1	none (no result: MITF TRPM1 HTS, Wnt bcat act)
CC(C)N1CC2(CC(c3ccccc3F)=NO2)CN1C(=O)c1ccco1 (centres undefined)	esBAF inh 57 (no result: MITF TRPM1 HTS)
COCC(=O)N[C@H]1C=C[C@@H](CC(=O)NCc2ccc(Cl)cc2)O[C@@H]1CO	none (no result: MITF TRPM1 HTS, Wnt bcat act)
CN1CCN(C2=Cc3ccccc3Sc3cc(F)ccc32)CC1	Statin myotox sup 110.3
Cc1noc(C)c1C(=O)Nc1sc(C)c(-c2ccccc2)c1C#N	none (no result: Wnt bcat act)
Fc1ccc(-n2nnc(-c3cccnc3)n2)cc1	esBAF inh 62, Wnt bcat act 32
CC1(C)CC(N=c2cc(-c3ccccc3)oc3ccc(Cl)cc23)CC(C)(C)N1	none (no result: esBAF inh, Statin myotox sup)
COc1ccc(NC(=O)c2cccc(F)c2)cc1Cl	esBAF inh 77 (no result: Wnt bcat act)
NCCCC[C@@H]1NC(=O)[C@H](CCC(=O)O)NC(=O)c2cc([N+](=O)[O-])cc(I)c2OCC[C@@H](C(N)=O)NC1=O	none (no result: Wnt bcat act)
Cc1ccccc1OCC(=O)Nc1sc2c(c1C#N)CCC2	esBAF inh 47
CC1CCN(c2ccc(NC(=O)c3cccnc3)cc2)CC1	Wnt bcat act 37 (no result: MITF TRPM1 HTS)
CC(=O)NC(NC(=S)Nc1ccc(N=Nc2ccccc2)cc1)C(Cl)(Cl)Cl (centres undefined)	Wnt bcat act 47 (no result: MITF TRPM1 HTS)
COc1ccc(C(=O)c2cc3cccc(OC)c3o2)cc1	esBAF inh 60
COCC#Cc1cnc2c(c1)C(=O)N([C@H](C)CO)C[C@H](C)[C@H](CN(C)S(=O)(=O)c1cn(C)cn1)O2	none (no result: MITF TRPM1 HTS, Wnt bcat act)
Cc1ccsc1/C=N/NC(=O)Nc1ccccc1	MITF TRPM1 HTS 107 (no result: esBAF inh, Statin myotox sup)
COCC#Cc1ccc2c(c1)O[C@H](CN(C)S(C)(=O)=O)[C@H](C)CN([C@@H](C)CO)S2(=O)=O	none (no result: MITF TRPM1 HTS, Wnt bcat act)
Fc1ccccc1NC(=S)NCCc1ccc(Cl)cc1	esBAF inh 59, MITF TRPM1 HTS inconclusive
Cc1ccccc1NC(=O)Nc1ccc2c(c1)CCC2	esBAF inh 72
CO[C@@H]1CN(C)C(=O)c2ccc(NC(=O)C3CC3)cc2OC[C@H](C)N(C(=O)c2cnccn2)C[C@H]1C	none (no result: MITF TRPM1 HTS, Wnt bcat act)
CN=C1c2ccccc2CN1c1cccc(C(=O)OC)c1	Statin myotox sup 100 (no result: Wnt bcat act)
COc1cc(C)ccc1OCCCCOc1ccccc1C(C)=O	none (no result: esBAF inh, Statin myotox sup)
Cc1noc(C)c1S(=O)(=O)N(C)C[C@@H]1OCCCC[C@H](C)Oc2ccc(NC(=O)NC3CCCCC3)cc2C(=O)N([C@H](C)CO)C[C@@H]1C	none (no result: MITF TRPM1 HTS, Statin myotox sup, Wnt bcat act)
COc1cccc(NC(=S)N2CCC(NC(=O)C3CCCCC3)CC2)c1	none
C[C@H](CO)N1C[C@H](C)[C@H](CN(C)S(=O)(=O)c2ccccc2)Oc2c(NC(=O)C3CCCCC3)cccc2C1=O	none (no result: MITF TRPM1 HTS, Wnt bcat act)
O=C(Nc1ccc(NC(=O)c2cccc([N+](=O)[O-])c2)cc1)c1cccc([N+](=O)[O-])c1	none (no result: MITF TRPM1 HTS)
C[C@@H]1CCCCO[C@H](CN(C)CC2CCCCC2)[C@@H](C)CN([C@@H](C)CO)C(=O)c2cc(NS(=O)(=O)c3cn(C)cn3)ccc2O1	none (no result: MITF TRPM1 HTS, Wnt bcat act)
CCCn1c(O)c(C=Nc2ccccc2)sc1=S	esBAF inh 81
COc1ccc2nc(NC(=S)NC(=O)c3ccco3)sc2c1	none (no result: esBAF inh, Statin myotox sup)
CSc1nnc2c(n1)c(C)nn2-c1cccc(C)c1	esBAF inh 45, Wnt bcat act 37 (no result: MITF TRPM1 HTS)
Nc1ccc(Oc2ccc3nc(-c4ccccc4)c(-c4ccccc4)nc3c2)cc1	none (no result: Wnt bcat act)
C[C@H]1CN([C@@H](C)CO)C(=O)c2cc(C#CCN(C)C)cnc2O[C@@H]1CN(C)C(=O)c1cnccn1	none (no result: MITF TRPM1 HTS, Wnt bcat act)
COc1ccc(/C=N/NS(=O)(=O)c2ccccc2)cc1OC(=O)c1ccc(C)cc1	Statin myotox sup 110 (no result: Wnt bcat act)
COc1cccc(-c2cnc(C(O)c3ccc(F)cc3)[nH]2)c1 (centres undefined)	esBAF inh 56 (no result: MITF TRPM1 HTS)
CC(C)(C)OC(=O)C[C@@H]1C/C=C\C[C@@H](CC(=O)N[C@H](CO)Cc2ccccc2)C(=O)N2CCC[C@@H]2COC1=O	Wnt bcat act 56
O=C(CSc1nc2ccccc2[nH]1)c1ccco1	none (no result: Wnt bcat act)
Cc1c(C(=O)NNC(=O)c2ccccc2O)oc2ccc(Br)cc12	none
C[C@@H]1CN([C@H](C)CO)C(=O)c2cc(N(C)C)ccc2O[C@@H](C)CCCCO[C@@H]1CN(C)Cc1ccc2c(c1)OCO2	none (no result: MITF TRPM1 HTS, Wnt bcat act)
O=C1CN(c2nc(-c3cccs3)nc3sc4c(c23)CCCC4)CCN1	none (no result: esBAF inh, Statin myotox sup)
COc1ccc(C(=O)CC(=O)c2ccccc2)cc1	esBAF inh 70, Wnt bcat act 83 (no result: MITF TRPM1 HTS)
COc1ccc2nc(SCC(=O)NC(C)(C)C)[nH]c2c1	none (no result: Wnt bcat act)
COc1ccc(S(=O)(=O)Nc2ccc3c(c2)C(=O)N([C@H](C)CO)C[C@H](C)[C@@H](CN(C)S(=O)(=O)c2ccc(F)cc2)OCCCC[C@H](C)O3)cc1	none (no result: MITF TRPM1 HTS, Wnt bcat act)
COc1ccc(S(=O)(=O)Nc2cccc3c2O[C@H](CN(C)Cc2ccccc2)[C@H](C)CN([C@@H](C)CO)C3=O)cc1	none (no result: MITF TRPM1 HTS, Wnt bcat act)
COC(=O)c1ccccc1NC(=O)c1sc(Cl)nc1C	none
COc1cccc(C(=O)OCC(=O)Nc2sc3c(c2C(N)=O)CCC3)c1O	none
CN(C)c1ccc(/C=N/NC(=O)c2ccco2)cc1	Wnt bcat act 42
COCCNC(=O)c1c(CS(=O)(=O)c2ccccc2)noc1C(=O)NCc1ccccc1	Statin myotox sup 96
COc1ccccc1-c1cn(CC[C@@H]2CC[C@H](NC(=O)c3cnccn3)[C@H](CO)O2)nn1	none (no result: MITF TRPM1 HTS, Wnt bcat act)
CC(C)NC(=O)N[C@H]1CC[C@@H](CCn2cc(-c3ccc(F)cc3)nn2)O[C@H]1CO	none (no result: MITF TRPM1 HTS, Wnt bcat act)
CNC[C@H]1OCCCC[C@H](C)Oc2ccc(NC(=O)NC3CCCCC3)cc2C(=O)N([C@@H](C)CO)C[C@@H]1C	none (no result: MITF TRPM1 HTS, Wnt bcat act)
COc1ccc(C2=NN(c3ccccc3)C(c3ccc(OC)c(OC)c3)C2)cc1 (centres undefined)	esBAF inh 47, MITF TRPM1 HTS 84
CC(=O)c1sc(NC(=O)COc2ccc(Cl)cc2Cl)nc1C	esBAF inh 45
C[C@H](NC(=O)C[C@H]1C=C[C@H](NC(=O)C2CCOCC2)[C@H](CO)O1)c1ccccc1	none (no result: MITF TRPM1 HTS, Wnt bcat act)
C[C@@H]1CN([C@H](C)CO)C(=O)c2cc(NS(=O)(=O)c3cn(C)cn3)ccc2O[C@H]1CN(C)Cc1ccc2c(c1)OCO2	none (no result: MITF TRPM1 HTS, Wnt bcat act)

Assay outcomes deposited in PubChem by Broad Institute.
